Measurements from PubChem BioAssay AID720514 (Broad Institute, 2013).
Hit rate of the full screen: of about 2,100 compounds, about 300 (14%) were called active. Not shown: some 2% with an inconclusive outcome.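 The calls were made as follows: active = every replicate test run called active, with the signal falling and half-maximal concentration within twice the top valid dose; inconclusive = the replicate test runs disagree in their calls; inactive = every test run inactive, including effects in the opposite direction.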 The list is a sample of the results. Results with a measured potency or affinity are listed apart.

Assay: inhibitors of PGC1a acetylation in cells, dose response, cell-based, cherry-picked samples (AID 720514);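 also: actives lower the acetylation signal so they count as inhibitors of PGC1a acetylation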
Settings: U2OS PGC1a acetylation, AlphaLISA, overnight; series mostly up to 19.5 µM

outcome, inactive:
COc1cccc(C(=O)c2c[nH]c(C(=O)NCc3cccnc3)c2)c1
CCN(CC)S(=O)(=O)c1c(Br)cc(C)cc1Br
CCN(CC)c1ccc(N)cc1S(=O)(=O)Nc1ccccc1OC
O=C(C(Cc1ccccc1)n1cccc1)N1CCN(c2ccccc2)CC1 (stereo not drawn)
O=C(c1ccccc1)c1nn(-c2ccc(Cl)cc2)c(=O)cc1C(F)(F)F
CCn1c(=S)[nH]c2cc(S(=O)(=O)N3CCCCC3)ccc21
C[C@@H]1CN([C@H](C)CO)C(=O)c2cccc(NC(=O)c3ccc(-c4nccs4)cc3)c2O[C@@H]1CN(C)Cc1ccc(C(=O)Nc2ccccc2N)cc1
CC(C)C#Cc1ccc([C@@H]2[C@H](CO)N3C(=O)CN(C(=O)NC4CCCC4)C[C@@H]23)cc1
CC1(C)OC(C)(C)/C(=C\c2ccc(OCC(N)=O)cc2)C1=O
COc1ccc(S(=O)(=O)N(Cc2ccccc2)Cc2nc(-c3ccccc3)no2)cc1
Cc1c(OCc2ccc(C(=O)O)cc2)ccc2c(-c3ccccc3)cc(=O)oc12
CC(C)NC(=O)Nc1ccc2c(c1)C(=O)N([C@@H](C)CO)C[C@@H](C)[C@@H](CN(C)S(=O)(=O)c1ccccc1)OCCCC[C@H](C)O2
CC(C)NC(=O)N(C)C[C@H]1OCCCC[C@@H](C)Oc2ccc(NC(=O)Cc3ccccc3)cc2C(=O)N([C@@H](C)CO)C[C@H]1C
C[C@@H]1CN([C@H](C)CO)C(=O)c2cc(N(C)C)ccc2O[C@@H](C)CCCCO[C@H]1CN(C)C(=O)Nc1ccccc1
C[C@H](CO)N1C[C@H](C)[C@@H](CN(C)S(=O)(=O)c2ccccc2)OCCCC[C@H](C)Oc2ccc(NC(=O)Nc3cccc4ccccc34)cc2C1=O
COCCOC(=O)N1C(=O)[C@@]2(c3ccccc31)[C@H](c1ccccc1OCCO)N1[C@H](c3ccccc3)[C@H](c3ccccc3)OC(=O)[C@H]1[C@@H]2C(=O)N1CCCCCCC1
c1ccc(-c2c(-c3ccccc3)n(Cc3ccco3)c3ncnc(NCCCn4ccnc4)c23)cc1
O=C(CSc1nc2c(sc3ccccc32)c(=O)n1CCc1ccccc1)NCc1ccco1
C=CCn1c(SCC(=O)NC(=O)NCc2ccco2)nc2sc(CC)cc2c1=O
CCOC(=O)c1ccc(NC(=O)Nc2ccc(F)cc2)cc1
CC(=O)Nc1ccc(Nc2ncnc3c2cnn3-c2ccc(C)cc2C)cc1
Cc1cc(Nc2cccc(Cl)c2)c2ccccc2n1
Cc1cc(C)c(S(=O)(=O)Nc2ccccc2-c2ccccc2)c(C)c1
